This is a sample that favours compounds with a hit; in the whole collection about 5.2% have one here.
NadD block: inhibitors of Staphylococcus aureus NadD | purified NadD enzyme, colorimetric absorbance read-out | inhibition, % at 20 µM | hit rate 0.78% among 360,000; in the data active means inhibition above about 26%
esBAF inh: SWI/SNF esBAF complex inhibition | hit rate 2% among 350,000 | reporter increase, % at 12.5 µM | mouse ES cells, Bmi1-luciferase knock-in reporter, 24 h; 100% = twice the neutral-well signal | AID 602393; in the data active means activation above about 40%; inconclusive means no clear call, values can overlap the other calls;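 further: 0% = median of the plate's neutral control wells and 100% = double that signal; a rise in the Bmi1 reporter signal indicates esBAF inhibition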
Vif inh: inhibitors of HIV Vif. HEK293T cells, Vif self-association by quenched fluorescence, imaging, 24 h. inhibition, % at 7.49 µM. hit rate 0.35% among 340,000. AID 602346; in the data active means inhibition above about 50%, passing the limit was not always enough; inconclusive means no clear call, values can overlap the other calls; inactive means below about 31%
SMARCA2 activ: increases SMARCA2 function in MMTV reporter cells; MG213 cells, MMTV-luciferase reporter, dexamethasone, overnight; activation, % at 9.1 µM; hit rate 1% among 370,000; in the data active means activation above about 7.8%;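 further: 0% = vehicle wells and 100% = reference activator wells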
NR3A LBD binder: modulates the human NR3A ligand-binding domain; Tm shift relative to glycine control, % at 25 µM; AID 1259313; NR3A LBD differential scanning fluorimetry, Tm shift; 0% = protein alone, 100% = glycine-bound protein; hit rate 2.5% among 340,000;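 active means melting temperature shift of at least 10% of the positive control shift, at one fixed dose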
SKN-1 block: blocks SKN-1 activity in C. elegans; C. elegans VP596 Pgst-4::GFP/RFP ratio, acrylamide-induced, 24 h; inhibition, % at 21.8 µM; hit rate 0.49% among 360,000;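 active means interference check ratio from 0.5 to 1.5 plus GFP to RFP signal ratio inhibition reaching or exceeding a fixed threshold, cut at about 30% in these data, passing the limit was not always enough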
NadD conf: NadD (S. aureus) inhibition, single concentration confirmation; purified S. aureus NadD, colorimetric enzyme assay; inhibition, % at 20 µM; shares compounds with NadD block; hit rate 13% among 2,000; in the data active means inhibition mostly above about 42%, no sharp cut-off; inactive means mostly below about 42%
Active calls of the source: *; i = inactive; ? = inconclusive; · = not tested or not shown; ! = not confirmed by another sample.

SMILES	NadD block	esBAF inh	Vif inh	SMARCA2 activ	NR3A LBD binder	SKN-1 block	NadD conf
Cc1cc(C)n(-c2nc(N(c3ccccc3)c3ccccc3)nc(-n3nc(C)cc3C)n2)n1	42*	-23	4	·	34*	9	22
O=C(CSc1nc2ncccc2[nH]1)Nc1ccc2c(c1)OCO2	5	·	3	-2	2	8	·
CN(C)CC(=O)N[C@@H]1CC[C@@H](CCn2cc(C3CCCC3)nn2)O[C@@H]1CO	·	-3	·	·	·	·	·
COc1ccccc1Cc1c(-c2ccco2)nc2ccc(Br)cn12	45*	25	·	3	·	-10	26
NC(=O)c1ccc(NC(=O)COC(=O)/C=C/c2ccc(Br)o2)cc1	4	1	-4	-2	-12	-12	·
O=C(Nc1ccc(Cl)cc1)Nc1ccc(N2CCCC2)c(S(=O)(=O)Nc2ccccc2Cl)c1	33*	·	-15	-2	32*	8	22
CCN(CC)C(=O)CSc1ncnc2sccc12	2	·	-11	-1	-5	10	·
Cc1ccc(SCc2c(C(=O)N/N=C/c3ccncc3)nnn2-c2nonc2N)cc1	9	0	-4	2	9	6	·
S=c1[nH]nc(-c2cc(-c3ccco3)[nH]n2)n1-c1ccccc1	4	2	-5	-1	3	-10	·
O=C1CCCC2=C1C1(CCCC1)N=C(Nc1nc3cc(-c4ccccc4)ccc3o1)N2	40*	19	·	1	·	9	13
CN1CCc2c(sc(/N=C/c3c[nH]c4ccccc34)c2C(N)=O)C1	51*	·	-1	-3	0	-15	-13
Nc1nc(-c2cc(O)ccc2[N+](=O)[O-])cc(-c2ccccc2)c1[N+](=O)[O-]	53*	8	i	2	11*	7	8
Cc1ccc(CNC(=O)c2ccc(N3CCC4(CC3)CC(c3cccc(Br)c3)=NO4)c(NC(=O)c3c(Cl)cccc3Cl)c2)cc1	33*	9	-3	0	0	5	-1
COc1ccc(-c2ccc3c(c2)O[C@H](CN(C)C(C)=O)[C@H](C)CN([C@H](C)CO)S3(=O)=O)cc1	·	0	·	·	·	·	·
CC(C)NC(=O)N[C@@H]1CC[C@H](CCNS(=O)(=O)Cc2ccccc2)O[C@@H]1CO	·	0	·	·	·	·	·
CC(=O)Nc1ccc(Nc2nc(-c3sc(NC(C)=O)nc3C)cs2)cc1	-5	0	-3	-2	-1	4	·
CCOC(=O)c1c(NC(=O)CSc2nnc(-c3c[nH]c4ccccc34)n2C)sc2c1CCCC2	33*	9	-7	-1	0	-2	25
O=C(Cc1cccc2ccccc12)N/N=C/c1ccc2cccc(O)c2n1	30*	6	4	-5	2	-6	37
O=C(Nc1ccccc1F)c1ccn[nH]1	-6	·	0	2	1	4	·
CO[C@@H]1CN(C)C(=O)c2ccc(NC(=O)c3cc(C)on3)cc2OC[C@@H](C)N(C(C)=O)C[C@H]1C	·	3	·	·	·	·	·
COc1ccc(NC(=O)N(C)C[C@H]2OCCCC[C@@H](C)Oc3ccc(NS(=O)(=O)c4ccc(OC)cc4)cc3C(=O)N([C@H](C)CO)C[C@@H]2C)cc1	·	-1	·	·	·	·	·
FC(F)(F)c1ccccc1Cc1c(-c2ccco2)nc2ccc(Br)cn12	37*	-8	·	-6	·	-5	11
Cc1cc(NC(=O)CSc2nc3c([nH]c4ccccc43)c(=O)n2-c2cccc(C(F)(F)F)c2)no1	44*	2	51*	·	-2	5	5
O=C(NCc1cccnc1)c1noc2c1CCCCC2	1	·	4	·	-1	-8	·
O=C(O)c1cccc(NC(=S)NC(NC(=O)c2cccc([N+](=O)[O-])c2)C(Cl)(Cl)Cl)c1 (stereo unspecified)	64*	20	11	-4	-9	3	7
SMILES	NadD block	esBAF inh	Vif inh	SMARCA2 activ	NR3A LBD binder	SKN-1 block	NadD conf
CCc1ccc2[nH]c(=O)c(CN(CCN(C)C)C(=S)NCc3ccco3)cc2c1	37*	·	-6	-1	0	0	-34
O=C(C[C@@H]1CC[C@H]2[C@@H](COC[C@@H](O)CN2C(=O)Nc2ccc3c(c2)OCO3)O1)N1CCN(c2ccccc2)CC1	·	-10	·	·	·	·	·
COc1ccc(CCNc2ncnc3cc(OC)c(OC)cc23)cc1OC	2	-17	-20	-2	-1	-2	·
C(=N\Nc1nc(-c2ccccc2)cs1)/c1ccncc1	10	·	6	4	-16	14	·
Cc1ccc(NC(=O)c2cc(C(=O)c3cc(Cl)ccc3O)cn(-c3ccc(C)cc3)c2=O)cc1	31*	·	32	-1	12*	14	-11
COc1ccc(/C=N/NC(=O)c2[nH]c3ccc(Cl)cc3c2-c2ccccc2)c(C(=O)O)c1OC	12	-51	-13	0	-2	16	·
O=C(C[C@H]1CC[C@@H]2[C@H](COC[C@@H](O)CN2Cc2ccccc2)O1)NCCc1ccccc1	·	-2	·	·	·	·	·
Cc1cc(S(=O)(=O)NC[C@H]2O[C@@H](n3cnc4c(N)ncnc43)[C@H](O)[C@@H]2O)c(C)s1	1	1	0	-2	0	7	·
Cc1nnc(NC(=O)c2cccc(F)c2)s1	1	13	-27	2	0	4	·
Cc1ccc(SCC(=O)Nc2ccc(N3CCN(c4ccccc4)CC3)c(F)c2)cc1	11	-1	-6	-4	-4	17	·
Cc1ccc(C)c2nc(N3CCCC3)c(C#N)cc12	32*	-5	-6	-2	1	8	11
Cc1csc(N=Cc2ccc([N+](=O)[O-])o2)n1	36*	·	-4	-5	·	12	22
O=C(CSC(=S)N1CCN(c2ccccc2)CC1)Nc1nc(-c2ccccc2)c(-c2ccccc2)o1	35*	-13	-2	-3	-3	2	2
CCOc1ccc(CCN2C(=O)C(=O)N([C@@H](CC(C)C)CN3CCC[C@H]3CN3C(=O)C(=O)NC[C@@H]3Cc3ccccc3)C[C@@H]2Cc2ccc(O)cc2)cc1	35*	·	·	-5	·	13	34
CCOC(=O)C1=C(C)N=c2s/c(=C\c3ccc(O)c([N+](=O)[O-])c3)c(=O)n2C1c1ccccc1OC (stereo unspecified)	38*	-4	-6	-2	0	9	5

Screening results (PubChem)
